RORg inh: ROR gamma (mouse) transcription inhibition. Drosophila S2 Gal4-RORgamma UAS-luciferase reporter, 20 h. P51450. actives 5.4% (n = 310,000). Potency, µM (series often up to 53.6 µM), without a hit: at the highest dose activity change, negative = inhibition, actives largely listed as inhibitors; also: nearly all actives have a fitted effect of over 60% in size
Target sequence (P51450 whole entry, looked up, the tested form may be a part): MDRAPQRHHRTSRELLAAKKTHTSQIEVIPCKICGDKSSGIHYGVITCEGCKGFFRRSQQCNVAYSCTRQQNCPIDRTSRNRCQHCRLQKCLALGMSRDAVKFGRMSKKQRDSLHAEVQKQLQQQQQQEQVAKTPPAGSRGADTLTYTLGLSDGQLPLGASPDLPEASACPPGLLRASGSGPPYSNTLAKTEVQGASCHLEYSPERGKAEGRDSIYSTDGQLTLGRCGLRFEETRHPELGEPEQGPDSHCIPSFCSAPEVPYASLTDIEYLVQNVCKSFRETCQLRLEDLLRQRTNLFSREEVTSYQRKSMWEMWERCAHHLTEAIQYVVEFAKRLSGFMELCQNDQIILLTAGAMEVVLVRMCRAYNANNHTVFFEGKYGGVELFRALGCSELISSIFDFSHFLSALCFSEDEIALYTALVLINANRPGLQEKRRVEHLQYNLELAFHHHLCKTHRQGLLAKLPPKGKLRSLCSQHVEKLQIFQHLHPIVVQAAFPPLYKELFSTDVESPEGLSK
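ROR gamma transcriptional activity was tracked as Gal4-UAS luciferase output in stably transfected Drosophila Schneider cells, with compound added 1 hr before 700 uM copper sulfate induction and a 20 hr ambient-temperature incubation.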
KinaseGlo FLuc: blocks Kinase-Glo luciferase, a counter-screen artifact | Kinase-Glo luciferase, ATP luminescence, 8 min | Q27757 | AID 1379 | actives 0.28% (n = 200,000) | Potency, µM (top dose mostly 38.3 µM), without a hit: at the top dose activity change, negative = inhibition, usual class: inhibitors; also: nearly all actives have a fitted effect of over 60% in size
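Light output from Kinase-Glo luciferase with luciferin and 10 uM ATP in 50 mM imidazole pH 7.2, KCl, MgCl2, Tween 20, BSA; compound pin-delivered, 8-min ambient incubation, then luminescence read.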
VP16 counter: counter-screen for ROR gamma inhibitors: Gal4-VP16 reporter; Drosophila S2 Gal4-VP16 UAS-luciferase, luminescence, 20 h; Potency, µM (titrated, usually from 53.6 µM), for the others: at the highest dose activity, negative = inhibition, usual class: inhibitors; actives 3.5% (n = 310,000);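 also: Gal4-VP16 expression switched on by copper sulfate through the metallothionein promoter; nearly all actives have a fitted effect of over 50% in size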
Numbers without * were called inactive; ? = inconclusive; nt = no result shown; [ ] = dose if it differs, or a comment. Sampled rows, rich in hits. Any-hit rate of the full collection: about 6.2%. Calls follow the shape of the dose curve; as a rule, active = well fitted curve in the direction sought with a large enough effect; inconclusive = small, poorly fitted or top-dose-only effect, or another doubt; inactive = no such curve, though single readings can be large; an effect the other way counts as inactive or inconclusive. % is scaled to controls: 0 for no effect and ±100 for the full control effect; potency is read from the fitted curve at half-maximal effect.

SMILES | RORg inh | KinaseGlo FLuc | VP16 counter
CC(C)(C)NCC(O)COc1ccccc1C(C)(C)C (stereo unspecified) | -4.2% | 0.9% | 2.0%
CC12CC[C@@H]3c4ccc(OS(=O)(=O)O)cc4CC[C@H]3C1CCC2=O (stereo partly specified) | -14.3%[16.9 µM] | -1.7%[17.1 µM] | -9.2%[17 µM]
CC(C)c1ccccc1NC(=S)NCC1(N(C)C)CCCCC1 | 15.8µM* | nt | ?
COc1ccc(NC(C)=O)cc1NC(=O)CSc1nc2ncccc2[nH]1 | 7.3%[10 µM] | -4.1% | -1.8%
O=C(Nc1nnc(-c2ccc(Cl)cc2)o1)Nc1ccccc1F | -21.2% | nt | -0.7%
O=C(CCCN1C(=O)/C(=C/c2ccccc2Cl)SC1=S)NCCCN1CCOCC1 | 5.01µM* | nt | 12.6µM*
COc1cccc(NC(=O)c2cc(CN3C(=O)c4ccccc4C3=O)ccc2OC)c1 | ? | -0.4% | -5.3%
Cn1cc(Cl)c(C(=O)NNC(=S)NCc2ccco2)n1 | 19.7% | -4.0% | -4.2%
Nc1nc2c(c(=O)[nH]1)C(c1ccccc1)C1=C(N2)c2ccccc2C1=O (stereo unspecified) | 2.4% | nt | 1.2%
COC(=O)Cc1ccc(NC(=S)NNC(=O)c2ccccc2Br)cc1 | 1.58µM* | -1.4% | 17.8µM*
CC(C)COc1ccc(CSCCNC(=S)Nc2ccccc2)cc1 | 1.12µM* | 2.1% | 3.16µM*
COC(=O)C1=C(C(=O)OC)[C@@H]2N(C)c3ccc(OC)cc3[C@@]23C[C@@H](C(=O)OC)N(S(=O)(=O)c2ccc(C#N)cc2)C3=N1 | nt | -2.5%[7.66 µM] | nt
Cc1cc(NC(=NC2CC2)c2ccccc2)n(-c2ccccc2)n1 | -34.9% | nt | -19.3%
COC(=O)C1=C(C(=O)OC)[C@@H]2N(C)c3ccc(OC)cc3[C@@]23C[C@@H](C(=O)OC)N(C(C)=O)C3=N1 | nt | -8.6%[7.66 µM] | nt
O=C1CC(SC2=NCCS2)C(=O)N1c1ccc(Br)cc1 (stereo unspecified) | 0.3% | 3.4% | 2.8%
COc1ccc(C(=O)O)cc1NC(=S)NC(=O)/C=C/c1ccc(C(C)C)cc1 | 29.7% | nt | -8.5%
C/C(CC1CC(C)OC1=O)=N\NC(N)=S (stereo unspecified) | 8.91µM* | 0.6% | ?
CCN(CC)c1ccc(C(=C2C=CC(=[N+](CC)Cc3cccc(S(=O)(=O)[O-])c3)C=C2)c2ccc(N(CC)Cc3cccc(S(=O)(=O)O)c3)cc2)cc1 | -15.7% | nt | 11.2µM*
CCCn1c(Oc2ccccc2)nc2c1c(=O)n(C)c(=O)n2C | -1.2% | nt | -1.5%
C/C(=N/NC(=O)c1ccco1)c1ccc(Br)s1 | 12.6µM* | nt | ?
COc1ccc(N2CCN(c3nc4c(c(=O)n(C)c(=O)n4C)n3CCCc3ccccc3)CC2)cc1 | 4.9% | -2.4% | 2.0%
O=C(NCCCN1CCOCC1)c1ccc(Br)cc1 | 41.9% | -0.3% | 9.2%
Cn1c(CSc2ncccn2)nnc1SCC(=O)N1CCCC1 | -0.5% | -3.1% | 5.8%
O=C(N/N=C/c1cc(Cl)cc([N+](=O)[O-])c1O)c1cc(-c2ccccn2)nc2ccccc12 | 5.62µM* | nt | 10µM*
S=C(c1cn(CCOc2cccc3ccccc23)c2ccccc12)N1CCCC1 | 11.2µM* | -2.1% | ?
SMILES | RORg inh | KinaseGlo FLuc | VP16 counter
Nc1nncn1C(=O)c1cccs1 | -8.0% | -3.3% | -5.1%
COc1ccc(S(=O)(=O)N2CCCCC2)cc1NCC(=O)Nc1ccc(C)cc1 | 27.9% | nt | 3.55µM*
O=C(N/N=C/c1ccco1)c1cc(-c2ccc3ccccc3c2)n[nH]1 | ? | -3.4% | ?
Cc1ccc(C)c(-c2csc(N/N=C/c3ccco3)n2)c1 | 15.8µM* | 2.5% | -12.9%
Cc1[nH]n(-c2ccccc2)c(=O)c1CCO | -33.5% | 0.9% | 0.4%
CCCCC(=O)Nc1ccc(NC(=S)NC(=O)c2cccs2)cc1OC | 10µM* | -2.6% | ?
COC(=O)c1cn(CCOc2ccccc2)c2ccccc12 | 35.4% | 0.4% | 3.6%
COc1ccc(CNC(=O)CN(c2ccccc2)S(=O)(=O)N(C)C)cc1 | -0.9% | nt | -0.5%
Cc1ccccc1Nc1nnc(SCC2CCCCO2)s1 (stereo unspecified) | ? | -27.6% | -1.6%
c1ccc(SCc2nc(-c3ccncc3)no2)cc1 | ? | -2.8% | 11.2µM*
Cc1ccc(OCCn2cc(/C(N)=N/O)c3ccccc32)cc1C | -39.4% | -1.7% | -29.2%
CCOc1ccc(C(=O)Nc2nnc(SCC(=O)NCC3CCCO3)s2)cc1 (stereo unspecified) | ? | nt | 3.55µM*
COc1ccccc1/C=C/C=N/NC(=O)CN1CCN(S(=O)(=O)c2ccc(C)cc2)CC1 | 15.8µM* | 0.8% | ?
COc1cccc(/C=C2\CCCCC2=O)c1 | -19.4% | nt | -0.6%
Cc1ccc(N(C)S(=O)(=O)c2csc(C(N)=O)c2)cc1C | 24.3% | nt | 13.8%
O=C(O)c1ccccc1C(=O)Nc1ccccc1 | -18.3% | 2.1% | -11.8%
S=C(Nc1ccc2nsnc2c1)N1CCCCCC1 | 14.4% | -1.5% | 4.7%
